# In PubChem BioAssay:
# Activity calls are given as the source filed them.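 Rule for the calls, unless noted: active = normalized viability below 100% at a tested concentration; inactive = the rest.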
# How the values were obtained:
# [1] = sensitizers of A549 cells to miR-34 induction, primary screen, imaging, A549 dox-inducible miR-34, nuclei and caspase counts (AID 1347080;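 active = compounds whose cell count with miR-34 switched on is under 0.7 times the count with it off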); settings: A549 miR-34 inducible, Hoechst nuclei count, 48 h
# [2] = survival rescue of mitochondrial mutant cells in low glucose, primary screen, MELAS cybrids, Rieske KO mouse fibroblasts, CellTiter-Glo (AID 1508586;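 active = mean z-score across replicates of 1.96 or higher in either the MELAS or the Rieske mutant cell line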;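 note: z relative to plate mean and SD of compound and empty wells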)
# [3] = ovarian cancer cell viability with rucaparib, profiling panel, oncology-focused library, rucaparib conditional (AID 1508598); settings: patient-derived ovarian cancer cells, CellTiter-Glo viability, 144 h, stronger effect = lower value
# [4] = stronger effect = lower value, cell number ratio, induced over uninduced
# [5] = measured here: relative caspase fold change +Dox/-Dox
# [6] = measured here: total cells with miR-34 induction, stronger effect = lower value
# [7] = measured here: total cells without miR-34 induction
# [8] = MELAS cybrid survival, CellTiter-Glo 48 h, stronger effect = higher value
# [9] = Rieske KO mouse fibroblast survival, CellTiter-Glo 72 h
compound,measurement,setting,value
COc1cc(C=CC(=O)O)ccc1O,fold change,[1]; [4],0.929 (inactive)
same,fold change,[1]; [5],0.764
same,cell count,[1]; [6],7790
same,cell count,[1]; [7],8380
same,z-score,[2]; [8],-0.291 (inactive)
same,z-score,[2]; [9],-1.2
C[C@]12CCC(=O)C=C1[C@@H]1C[C@@H]1[C@H]1[C@@H]3[C@@H]4C[C@@H]4[C@]4(CCC(=O)O4)[C@@]3(C)CC[C@H]12,fold change,[1]; [4],0.956 (inactive)
same,fold change,[1]; [5],0.848
same,cell count,[1]; [6],6880
same,cell count,[1]; [7],7200
same,z-score,[2]; [8],-0.459 (inactive)
same,z-score,[2]; [9],0.378
OC(c1cc(C(F)(F)F)nc2c(C(F)(F)F)cccc12)[C@H]1CCCCN1 (stereo partly drawn),fold change,[1]; [4],0.875 (inactive)
same,fold change,[1]; [5],0.688
same,cell count,[1]; [6],5320
same,cell count,[1]; [7],6090
same,z-score,[2]; [8],0.101 (inactive)
same,z-score,[2]; [9],-0.0437
COc1cc(C=CC(=O)N2CCN(CC(=O)N3CCCC3)CC2)cc(OC)c1OC,fold change,[1]; [4],0.989 (inactive)
same,fold change,[1]; [5],0.412
same,cell count,[1]; [6],8470
same,cell count,[1]; [7],8570
same,z-score,[2]; [8],-0.177 (inactive)
same,z-score,[2]; [9],-0.0197
N#CC1C[C@@H]2C[C@H]2N1C(=O)C(N)C12CC3CC(CC(O)(C3)C1)C2 (stereo partly drawn),fold change,[1]; [4],0.986 (inactive)
same,fold change,[1]; [5],0.858
same,cell count,[1]; [6],7460
same,cell count,[1]; [7],7570
same,z-score,[2]; [8],-0.404 (inactive)
same,z-score,[2]; [9],0.586
O=C1C(Cc2ccc(O)cc2)N2C(=O)CCN(C(=O)NCc3ccccc3)[C@H]2CN1Cc1cccc2ccccc12 (stereo partly drawn),fold change,[1]; [4],1.06 (inactive)
same,fold change,[1]; [5],0.528
same,cell count,[1]; [6],2850
same,cell count,[1]; [7],2690
same,z-score,[2]; [8],-0.585 (inactive)
same,z-score,[2]; [9],-0.172
COC(=O)[C@]12CCC(C)(C)C[C@@H]1[C@@H]1C(=O)C=C3[C@]4(C)C=C(C#N)C(=O)C(C)(C)[C@@H]4CC[C@@]3(C)[C@]1(C)CC2,fold change,[1]; [4],0.818 (inactive)
same,fold change,[1]; [5],0.469
same,cell count,[1]; [6],308
same,cell count,[1]; [7],376
same,z-score,[2]; [8],-0.649 (inactive)
same,z-score,[2]; [9],-3.82
Cn1cc(C=CC(=O)c2cccc(F)c2)cc1C=CC(=O)NO,fold change,[1]; [4],0.9 (inactive)
same,fold change,[1]; [5],1.19
same,cell count,[1]; [6],7610
same,cell count,[1]; [7],8450
same,z-score,[2]; [8],-0.416 (inactive)
same,z-score,[2]; [9],0.68
Cc1cc(C)c(C=C2C(=O)Nc3ccccc32)[nH]1,fold change,[1]; [4],0.941 (inactive)
same,fold change,[1]; [5],0.528
same,cell count,[1]; [6],5670
same,cell count,[1]; [7],6030
same,z-score,[2]; [8],0.363 (inactive)
same,z-score,[2]; [9],-0.0507
Cc1ccc(S(=O)(=O)C=CC#N)cc1,fold change,[1]; [4],0.909 (inactive)
same,fold change,[1]; [5],0.678
same,cell count,[1]; [6],7140
same,cell count,[1]; [7],7850
same,z-score,[2]; [8],-0.499 (inactive)
same,z-score,[2]; [9],-0.608
Nc1nonc1C(=Nc1ccc(F)c(Cl)c1)NO,fold change,[1]; [4],0.862 (inactive)
same,fold change,[1]; [5],0.685
same,cell count,[1]; [6],8500
same,cell count,[1]; [7],9860
same,z-score,[2]; [8],-0.315 (inactive)
same,z-score,[2]; [9],1.22
same,viability,"[3]; at 0.000305 µM, OCI-C5x cells, with rucaparib 10 µM, 100% = cells with rucaparib alone",127% (inactive)
same,viability,"[3]; at 0.000305 µM, OCI-C5x cells, without rucaparib",108% (inactive)
same,viability,"[3]; at 0.000305 µM, OCI-P5x cells, with rucaparib 20 µM, 100% = cells with rucaparib alone",87% (active)
same,viability,"[3]; at 0.000305 µM, OCI-P5x cells, without rucaparib",92.2% (active)
same,viability,"[3]; at 0.00122 µM, OCI-C5x cells, with rucaparib 10 µM, 100% = cells with rucaparib alone",121% (inactive)
same,viability,"[3]; at 0.00122 µM, OCI-C5x cells, without rucaparib",110% (inactive)
same,viability,"[3]; at 0.00122 µM, OCI-P5x cells, with rucaparib 20 µM, 100% = cells with rucaparib alone",90.4% (active)
same,viability,"[3]; at 0.00122 µM, OCI-P5x cells, without rucaparib",100% (active)
same,viability,"[3]; at 0.00488 µM, OCI-C5x cells, with rucaparib 10 µM, 100% = cells with rucaparib alone",122% (inactive)
same,viability,"[3]; at 0.00488 µM, OCI-C5x cells, without rucaparib",114% (inactive)
same,viability,"[3]; at 0.00488 µM, OCI-P5x cells, with rucaparib 20 µM, 100% = cells with rucaparib alone",94% (active)
same,viability,"[3]; at 0.00488 µM, OCI-P5x cells, without rucaparib",98% (active)
same,viability,"[3]; at 0.0195 µM, OCI-C5x cells, with rucaparib 10 µM, 100% = cells with rucaparib alone",124% (inactive)
same,viability,"[3]; at 0.0195 µM, OCI-C5x cells, without rucaparib",101% (inactive)
same,viability,"[3]; at 0.0195 µM, OCI-P5x cells, with rucaparib 20 µM, 100% = cells with rucaparib alone",99.2% (active)
same,viability,"[3]; at 0.0195 µM, OCI-P5x cells, without rucaparib",95.7% (active)
same,viability,"[3]; at 0.0781 µM, OCI-C5x cells, with rucaparib 10 µM, 100% = cells with rucaparib alone",116% (inactive)
same,viability,"[3]; at 0.0781 µM, OCI-C5x cells, without rucaparib",107% (inactive)
same,viability,"[3]; at 0.0781 µM, OCI-P5x cells, with rucaparib 20 µM, 100% = cells with rucaparib alone",105% (inactive)
same,viability,"[3]; at 0.0781 µM, OCI-P5x cells, without rucaparib",100% (active)
same,viability,"[3]; at 0.313 µM, OCI-C5x cells, with rucaparib 10 µM, 100% = cells with rucaparib alone",116% (inactive)
same,viability,"[3]; at 0.313 µM, OCI-C5x cells, without rucaparib",107% (inactive)
same,viability,"[3]; at 0.313 µM, OCI-P5x cells, with rucaparib 20 µM, 100% = cells with rucaparib alone",99.5% (active)
same,viability,"[3]; at 0.313 µM, OCI-P5x cells, without rucaparib",102% (inactive)
same,viability,"[3]; at 1.25 µM, OCI-C5x cells, with rucaparib 10 µM, 100% = cells with rucaparib alone",127% (inactive)
same,viability,"[3]; at 1.25 µM, OCI-C5x cells, without rucaparib",115% (inactive)
same,viability,"[3]; at 1.25 µM, OCI-P5x cells, with rucaparib 20 µM, 100% = cells with rucaparib alone",91.9% (active)
same,viability,"[3]; at 1.25 µM, OCI-P5x cells, without rucaparib",99.5% (active)
same,viability,"[3]; at 5 µM, OCI-C5x cells, with rucaparib 10 µM, 100% = cells with rucaparib alone",114% (inactive)
same,viability,"[3]; at 5 µM, OCI-C5x cells, without rucaparib",120% (inactive)
same,viability,"[3]; at 5 µM, OCI-P5x cells, with rucaparib 20 µM, 100% = cells with rucaparib alone",79% (active)
same,viability,"[3]; at 5 µM, OCI-P5x cells, without rucaparib",90.1% (active)
